This passage reports inhibition results from PubChem BioAssay AID521 (Sanford-Burnham Center for Chemical Genomics, 2006).

In all, about 110,000 compounds went through this assay and about 730 (0.66%) were called active. Cut-off read from the data, not from the text of the source: active = inhibition above about 50%; inconclusive = no clear call, values can overlap the other calls; inactive = below that. The full list was thinned out, with actives kept by preference.

Usually inhibition stands for the change of the read-out against control, counted positive when it falls.

The target in this assay is Tyrosine-protein phosphatase non-receptor type 7 (Homo sapiens) (UniProt P35236). Description: inhibitors of human HePTP phosphatase, primary screen, biochemical, absorbance, leukemia target (AID 521).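 Note: plate controls were vehicle for no effect and reference inhibitor for full effect.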 Particulars: recombinant HePTP phosphatase activity, OD absorbance; at 20 µM; stronger effect = higher value.
Chain of Tyrosine-protein phosphatase non-receptor type 7 (Homo sapiens) (P35236 whole entry, looked up): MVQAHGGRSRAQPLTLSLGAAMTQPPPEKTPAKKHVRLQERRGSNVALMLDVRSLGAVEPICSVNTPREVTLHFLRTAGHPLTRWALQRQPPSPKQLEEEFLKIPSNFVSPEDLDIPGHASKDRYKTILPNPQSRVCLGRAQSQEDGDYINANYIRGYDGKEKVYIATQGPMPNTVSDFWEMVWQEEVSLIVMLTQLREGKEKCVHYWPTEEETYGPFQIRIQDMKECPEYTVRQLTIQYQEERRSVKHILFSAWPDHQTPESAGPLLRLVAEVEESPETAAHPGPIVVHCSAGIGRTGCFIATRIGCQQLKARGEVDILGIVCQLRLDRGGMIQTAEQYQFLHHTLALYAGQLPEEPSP
For the molecule `CCOc1ccc(NC(=O)Nc2cc(C)on2)cc1`, the inhibition is -4.8% (inactive).
Regarding `COc1ccc(CCNC(=O)COc2ccc(Br)cc2)cc1OC`, the inhibition was -20% (inactive).
As for `Cc1[nH]n(-c2ccccc2)c(=O)c1/C=N/N(C)C`, the inhibition was -5.9% (inactive).
With `O=C1/C(=C/c2ccc(Br)cc2)SC(=S)N1CCc1ccccc1`, the inhibition is 3.2% (inactive).
The figure for `CCCCOC(=O)Nc1nnc(-c2ccco2)s1` is -8.6% (inactive); for `CCOc1cc(/C=N/NC(=O)CC2C(=O)NN=C2C)ccc1O` (stereo unspecified) it is -5.5% (inactive).
In the case of `O=C(CCc1ccccc1)Nc1ccc(Cl)cc1` it was 5.1% (inactive); in that of `O=C(N=Nc1c(O)[nH]c2ccc([N+](=O)[O-])cc12)c1cccc(Br)c1`, 56.4% (active); in that of `NC(=S)N/N=C(/Cc1ccccc1)c1ccc(-c2ccccc2)cc1`, 6.5% (inactive).
On to `O=C1S/C(=C/c2ccc(-c3ccc(Cl)cc3Cl)o2)C(=O)N1c1ccccc1`, for which the inhibition was -6.4% (inactive).
The figure for `O=C(NC(=S)Nc1ccc(-c2nc3cc(Cl)ccc3o2)cc1)c1ccco1` is 4.7% (inactive).
The figure for `O=C(Nc1ccc(OC(F)(F)F)cc1)c1cnn2c(C(F)(F)F)cc(-c3ccco3)nc12` is 0.1% (inactive).
On to `Cc1cccc(C(=O)Nc2cccc(NC(=O)COc3ccccc3Cl)c2)c1`, for which the inhibition was 105% (active).
As to `O=c1oc2c3c4c(cc2cc1CCO)CCCN4CCC3`, the inhibition is 11.1% (inactive).
For the molecule `O=C(CN1C(=O)/C(=C/c2ccccc2F)SC1=S)Nc1ccccc1F`, the inhibition is -14.9% (inactive).
In the case of `Cc1oc2ccc(OCC(=O)c3ccccc3)cc2c1C(=O)O` it was 6.3% (inactive); in that of `Nc1nonc1C(=O)N=Nc1c(O)[nH]c2ccccc12`, -0.8% (inactive); in that of `COc1cc(/C=C2\C(=O)NC(=S)N(c3cccc(Br)c3)C2=O)c([N+](=O)[O-])cc1OC`, 102% (active).
In the case of `COc1ccc2nc(C)c(CCC(C)=O)c(Cl)c2c1` it was 6.4% (inactive); in that of `O=C1NN(c2ccccc2)C(=O)/C1=C/c1cccc(F)c1`, 7.6% (inactive); in that of `CCOC(=O)c1c(Nc2ccc(C)cc2)csc1C`, 5.4% (inactive).
